Bioassay records deposited in PubChem BioAssay by several laboratories.
GDH-TPI inh: inhibits GDH-TPI coupling enzymes, artifact for Mtb FBA screen | GDH-TPI coupled enzyme counterscreen, NADH absorbance | 1.2% of 360,000 active | AID 588335 | inhibition, % at 4.8 µM; in the data active means inhibition above about 30%;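 further: 0% = DMSO wells and 100% = wells lacking the enzyme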
Mtb betalactam: beta-lactam sensitization of Mtb H37Rv; M. tuberculosis H37Rv growth with meropenem, percent inhibition; 0.27% of 330,000 active; inhibition, % at 25 µM; call rule not given here;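 further: growth measured after seven days incubation then overnight dye step; 0% = bacteria only wells and 100% = bacteria with antibiotic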
Mtb FBA inh: inhibits M. tuberculosis FBA enzyme. P9WQA3. purified M. tuberculosis FBA, fluorescence read-out. inhibition, % at 1 µM. 2.3% of 360,000 active. AID 588726; in the data active means inhibition above about 27%;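 further: 0% = vehicle and 100% = reference inhibitor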
Target sequence (P9WQA3 whole entry, looked up): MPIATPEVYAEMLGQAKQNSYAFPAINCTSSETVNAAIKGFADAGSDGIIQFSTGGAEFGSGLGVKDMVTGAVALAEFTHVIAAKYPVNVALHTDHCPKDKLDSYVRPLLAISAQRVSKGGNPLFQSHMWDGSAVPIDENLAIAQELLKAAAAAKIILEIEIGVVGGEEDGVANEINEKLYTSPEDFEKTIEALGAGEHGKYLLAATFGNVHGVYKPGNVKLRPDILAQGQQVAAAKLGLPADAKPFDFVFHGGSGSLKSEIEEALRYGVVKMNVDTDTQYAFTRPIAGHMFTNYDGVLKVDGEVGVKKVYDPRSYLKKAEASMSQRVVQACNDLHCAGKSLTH
RecA splice inh: Mtb RecA intein splicing inhibition. inhibition, % (concentration not given with the values). cell-free RecA intein splicing, fluorescence. 0.75% of 290,000 active. P9WHJ3; in the data active means inhibition above about 30%;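 further: 0% = vehicle wells and 100% = reference inhibitor control wells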
Rv3671c inh: inhibitors of M. tuberculosis serine protease Rv3671c; P9WHR9; inhibition, % at 5.96 µM; 0.048% of 320,000 active; AID 2606; in the data active means inhibition above about 38%;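 further: extracellular domain of Rv3671c used as enzyme; 0% = enzyme with DMSO and 100% = no enzyme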
Mtb UGM inh: blocks M. tuberculosis UGM enzyme. P9WIQ1. purified UGM, fluorescence polarization probe displacement. inhibition, % at 10 µM. 0.06% of 320,000 active; in the data active means inhibition above about 10%, passing the limit was not always enough
Active calls of the source: *; i = inactive; · = no result shown; + = active, no number. Only some compounds are listed: those with a hit (about 4% of all), similar ones and a draw of the others.

SMILES | GDH-TPI inh | Mtb betalactam | Mtb FBA inh | RecA splice inh | Rv3671c inh | Mtb UGM inh
COc1ccc([C@H]2N[C@]3(CCCN(CC4CCCCC4)C3=O)[C@H]3C(=O)N(Cc4ccccc4)C(=O)[C@@H]23)cc1 | 2.1 | · | -1.0 | · | · | ·
Cc1ccc2nc(-c3ccc(NC(=S)NCCC(C)C)cc3)sc2c1 | 20.5 | -6.9 | 26.8 | -4.1 | 6.6 | -3.8
CCCCOc1cccc(C(=O)Nc2ccc(S(=O)(=O)Nc3nnc(CC)s3)cc2)c1 | -1.6 | 1.0 | -1.3 | 9.9 | -7.5 | 1.0
Clc1ccc(C2=C3CCCCn4c(-c5ccccc5)c[n+](c43)C2)cc1 | 11.0 | 75.6 | 11.2 | 33.5* | 5.0 | 0.8
CCCCCCCCN=Cc1c(O)[nH]c(=O)[nH]c1=O | 3.9 | -2.7 | 0.2 | -1.3 | 6.5 | -4.2
CCNc1nc(C)c(CN(C(C)=O)c2ccccc2)nc1C#N | 7.9 | -1.2 | 125.9* | -35.9 | 6.7 | 0.1
O=C(CSc1nc(-c2ccco2)cc(C(F)(F)F)n1)NCC1CCCO1 (stereo not given) | 31.4* | 2.2 | 0.5 | 0.4 | 4.0 | -0.2
COc1cc(CC(NC(C)=O)C(=O)NC2CCN(C(=O)Nc3ccccc3C)CC2)cc(OC)c1 (stereo not given) | -1.8 | 5.7 | -3.6 | -2.4 | -1.8 | -0.9
COc1cc(OC)cc(-c2c(C#Cc3ccsc3)c3cc(-c4ccc(OC)c(OC)c4)ccc3n2C)c1 | 44.0* | -5.9 | 19.3 | · | -2.6 | -0.7
Cc1cc(-c2ccccc2)nc(N/N=C/c2ccc(N(C)C)cc2)n1 | 31.3* | 97.4 | -0.2 | -1.8 | 5.2 | -4.6
O=C(N/N=C/c1cc(Br)c(O)c(Br)c1)c1cccnc1 | 30.7* | 9.3 | -0.3 | -2.3 | 5.0 | 0.3
CCCOc1cccc(-c2nc3ccccc3c(=O)o2)c1 | -5.2 | 61.8 | -2.1 | 43.2* | 8.6 | 3.6
Cc1ccc(-c2c(C(=O)N/N=C/c3c[nH]c4ccccc34)nnn2-c2nonc2N)cc1 | 47.0* | 0.7 | 4.4 | 2.4 | 18.3 | -1.5
C[C@@H]1CN([C@@H](C)CO)C(=O)CCCn2nncc2CO[C@H]1CN(C)S(=O)(=O)c1ccc2ccccc2c1 | 19.6 | · | 3.9 | · | · | ·
Cc1cc(=O)oc2cc(OCC(=O)NCC3CCC(C(=O)O)CC3)ccc12 (stereo not given) | -2.9 | -5.4 | 15.0 | 0.9 | 1.5 | -0.5
Cc1ccc(C(=O)N/C(=C\c2ccc(-c3ccc(Br)cc3)o2)C(=O)NCCCN(C)C)cc1 | 9.7 | 99.2 | 1.1 | -2.7 | -6.3 | -1.5
COCCN(C(=O)COC(=O)c1ccco1)c1c(N)n(Cc2ccccc2)c(=O)[nH]c1=O | 2.4 | -4.2 | -1.6 | -0.5 | -5.2 | 5.3
Cc1ccc(S(=O)(=O)N2CCN(C(=O)c3nn(C(C)C)c(=O)c4ccccc34)CC2)cc1C | 1.7 | -12.4 | 0.5 | -6.5 | 0.8 | 3.0
CC(C)(C)OC(=O)N(CCc1ccccc1)Cc1ccc(OCc2cccc(NC(=O)/C=C/c3ccccc3)c2)cc1 | 36.5* | · | 1.9 | · | · | ·
CCN(CC)S(=O)(=O)c1ccc(N=N/C(C(C)=O)=C(/C)O)cc1 | 39.8* | -1.6 | -1.0 | -4.4 | -7.5 | -0.8
COc1ccc(/C=C/C(=O)Nc2ccccc2C(=O)O)cc1 | 20.0 | -0.3 | -2.4 | -1.3 | -6.0 | 2.7
O=C(NCc1ccccc1)C1CC(=O)N(c2ccc(OCC(=O)N3CCOCC3)cc2)C1 (stereo not given) | -1.9 | -6.4 | -2.5 | -1.9 | -4.7 | 3.0
COc1ccc(C(=O)Nc2ccc(NC(=O)C3CC3)nc2)cc1 | -7.0 | 7.7 | 1.3 | -0.9 | -2.4 | -2.3
Cc1nc(CC(=O)c2ccc(O)cc2O)cs1 | 32.5* | -21.5 | -0.6 | -0.1 | -3.4 | 1.8
CC(C)(C)OC(=O)N[C@@H](C(=O)OC(C)(C)C)c1ccc(Br)cc1 | -16.3 | -2.2 | -3.1 | · | 2.9 | -1.3
SMILES | GDH-TPI inh | Mtb betalactam | Mtb FBA inh | RecA splice inh | Rv3671c inh | Mtb UGM inh
COc1ccc(/C=C/C(=O)Nc2cccc(S(=O)(=O)NC3=NCCCCC3)c2)cc1OC | 35.0* | -3.0 | 6.3 | · | -18.0 | 4.2
Cc1cc2cc(C)c(NCCNC(=O)c3ccccc3Cl)nc2cc1C | 13.8 | 8.3 | 4.5 | 6.7 | -4.8 | 0.5
CCC(C)(O)c1[nH]c2ccc(C#N)cc2c1C (stereo not given) | 17.9 | -8.1 | 6.1 | -3.1 | -8.0 | 0.5
COc1ccc(/C=C(\NC(=O)c2cccs2)C(=O)Nc2ccc(C)cc2)cc1OC | 51.9* | 4.8 | 0.7 | -1.3 | -6.5 | 0.4
CN(C)c1ccc(/C=C/C(=O)c2ccc3c(c2)OCCO3)cc1[N+](=O)[O-] | 15.0 | 16.9 | -10.7 | 2.0 | 2.7 | 0.0
Cc1cc(C(=O)O)ccc1-c1ccc(CO)o1 | 6.3 | -2.4 | 161.0* | -0.3 | 6.0 | 1.1
CC(=O)/C(N=Nc1ccc(-n2ccc(C(F)(F)F)n2)cc1)=C(\C)O | 35.2* | 9.5 | -1.3 | 2.8 | 13.1 | 0.6
